Hits are enriched below; roughly 3.2% of the tested compounds scored in any of these assays.
NRP1-CendR mod: modulators of CendR peptide binding to NRP-1, primary screen, biochemical, fluorescence polarization, uHTS; Neuropilin-1 (Homo sapiens), O14786; FAM-RPARPAR peptide binding to NRP-1; inhibition, % at 25 µM; 0.85% of 360,000 active;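 active = inhibition or corrected inhibition above about 18%, plus a signal ratio from 0.5 to 1.5, limit read from the data, passing the limit was not always enough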
MEKK2mut PB1 HTS: MEK5 binding signal on mutant MEKK2 PB1, primary screen, biochemical, multiplex bead flow cytometry, Alexa488-MEK5; percent response, % at 10 µM; 0.35% of 290,000 active; Alexa488-MEK5 binding to MEKK2 mutant; in the data active = percent response above about 24%, passing the limit was not always enough
MEKK2 WT-MEK5: modulators of MEK5 binding to wildtype MEKK2, primary screen, biochemical, multiplex bead flow cytometry, Alexa488-MEK5; 1.1% of 290,000 active; Alexa488-MEK5 binding to MEKK2 WT; actives lie on both sides; binding response (% of control), % at 10 µM; in the data active = binding response below about 67% or above about 130%
MEKK3 PB1 HTS: modulators of MEKK3-MEK5 PB1 binding, primary screen, biochemical, wildtype MEKK3, multiplex bead flow cytometry, Alexa488-MEK5; Mitogen-activated protein kinase kinase kinase 3 (Homo sapiens), Q99759; bead-based flow cytometry, Alexa488-MEK5 binding to MEKK3; actives lie on both sides; 0 = blocked by unlabeled MEK5, 100 = vehicle; binding response (% of control), % at 10 µM; 1.4% of 290,000 active;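 active = binding response more than 3 SD above or below the average of its plate-row segment, actives on both sides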;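 note: Alexa488 bead fluorescence after subtracting the streptavidin-only scavenger bead signal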
Target sequence (Q99759 whole entry, looked up): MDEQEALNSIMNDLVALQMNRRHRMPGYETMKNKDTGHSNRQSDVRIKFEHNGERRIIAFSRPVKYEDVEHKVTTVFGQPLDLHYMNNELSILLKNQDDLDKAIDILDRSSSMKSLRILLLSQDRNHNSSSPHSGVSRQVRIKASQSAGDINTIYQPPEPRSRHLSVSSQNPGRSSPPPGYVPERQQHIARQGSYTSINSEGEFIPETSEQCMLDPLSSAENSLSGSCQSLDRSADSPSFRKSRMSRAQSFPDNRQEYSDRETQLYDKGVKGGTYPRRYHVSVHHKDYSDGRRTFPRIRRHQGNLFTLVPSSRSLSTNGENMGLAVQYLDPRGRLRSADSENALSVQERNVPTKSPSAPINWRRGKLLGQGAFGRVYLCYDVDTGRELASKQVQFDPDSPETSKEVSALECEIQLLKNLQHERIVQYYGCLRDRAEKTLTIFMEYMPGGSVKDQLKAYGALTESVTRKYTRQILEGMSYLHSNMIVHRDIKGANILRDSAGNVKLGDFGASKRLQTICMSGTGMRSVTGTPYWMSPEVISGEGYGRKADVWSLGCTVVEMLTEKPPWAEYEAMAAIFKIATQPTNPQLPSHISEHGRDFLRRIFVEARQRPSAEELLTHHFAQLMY
SKN-1 block: suppressors of acrylamide-induced Pgst-4::GFP reporter in worms, primary screen, SKN-1 inhibitor project, whole organism, uHTS, GFP/RFP fluorescence ratio, strain VP596 | C. elegans VP596 Pgst-4::GFP/RFP ratio, 24 h | inhibition, % at 21.8 µM | 0.49% of 360,000 active;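 active = interference check ratio from 0.5 to 1.5 plus GFP to RFP signal ratio inhibition reaching or exceeding a fixed threshold, cut at about 30% in these data, passing the limit was not always enough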
A number is an active result; n = inactive; x = no result shown; [ ] = remark or other dose.

SMILES | NRP1-CendR mod | MEKK2mut PB1 HTS | MEKK2 WT-MEK5 | MEKK3 PB1 HTS | SKN-1 block
O=C(Nc1cccc(OC(F)(F)F)c1)C1Cc2c(-c3cccc(F)c3)ccnc2O1 (stereo not drawn) | n | x | x | x | n
O=S(=O)(NCc1ccc(F)cc1)c1cccc(S(=O)(=O)N2CCOCC2)c1 | n | n | n | n | n
CCOCCCn1c(=NC(C)=O)c(C#N)cc2c(=O)n3ccccc3nc21 | n | n | n | n | n
NC(=S)N=Nc1c(O)[nH]c2ccc(F)cc12 | n | n | n | n | n
COc1cccc(CN(C)C(=O)C(CCSC)NS(=O)(=O)c2ccc3c(c2)OCCO3)c1OC (stereo not drawn) | n | x | x | x | n
COc1ccc(-n2nnnc2C(CCc2ccccc2)N2CCN(C/C=C/c3ccccc3)CC2)cc1 (stereo not drawn) | 24.0 | x | x | x | n
CC1CC(C)CN(CCOCCSc2ccccc2)C1 (stereo not drawn) | n | n | n | n | n
C/C=C(\C)C(=O)NCCN1C2=NC[C@@H](C)N2C[C@@H]1Cc1ccc(OC)cc1 | n | n | n | n | n
Cc1c(-n2c(CN3C(=O)c4ccccc4C3=O)nc3ccccc3c2=O)c(=O)n(-c2ccccc2)n1C | 26 | n | n | n | 40
FC(F)Oc1ccc(NC(=S)NCc2ccccc2)cc1 | n | n | n | n | n
O=C(Nc1ccc(NC(=O)N2CCN(c3ccccc3O)CC2)cc1)N1CCN(c2ccccc2O)CC1 | n | n | n | n | n
O=C(O)COc1ccc(/C=N/NC(=O)c2ccc(-c3csc(Nc4ccc(Cl)cc4)n3)cc2)cc1 | n | n | n | 60[inhibitor] | n
Cc1cc2cc(CNC(=O)c3ccco3)ccc2n1C | 31 | n | n | n | 49
CC1=C(C(=O)OCc2ccccc2)C(c2ccc([N+](=O)[O-])cc2)NC(=O)N1CCCC(=O)O (stereo not drawn) | 33 | n | n | n | n
Cc1ccccc1-c1cccc([C@@H]2C[C@H]3[C@H](CON3C)CN2Cc2ccccc2)c1 | n | x | x | x | n
Cc1cccc(C)c1NC(=O)C1(C)CN(S(C)(=O)=O)CC(=O)N1Cc1ccc2c(c1)OCO2 (stereo not drawn) | n | x | x | x | n
Cc1cc(C)cc(NC(=O)Cn2c(-c3ccccc3Cl)nc3ccccc32)c1 | n | n | n | n | n
N#C/C(=C\c1ccc([N+](=O)[O-])o1)C(=O)Nc1ccc(F)cc1 | n | n | n | n | 35
Cc1ccc(C(=O)NNC(=O)CSc2nnc(C(C)C)n2C)cc1 | 19.6 | n | n | n | n
C/C=C1\COC(C(=O)NCc2ccccc2)(C(F)(F)F)C=C1C=C1CCCCC1 (stereo not drawn) | n | n | n | n | n
CN(C)C(CNC(=O)c1cccc(S(=O)(=O)N2CCN(c3ccc(F)cc3)CC2)c1)c1ccccc1 (stereo not drawn) | n | x | x | x | 46
CCc1nc2c(OCc3ccc(F)cc3)cccn2c1N(C)C(=O)c1ccc(C)cc1 | n | x | x | x | n
COc1ccc(CCN(C)C(=O)CCc2nnc(-c3ccccc3)o2)cc1OC | n | n | 7.0 | n | n
CCn1c(C)c(C)c2cc(C(=O)N3CCN(c4ccccc4)CC3)ccc21 | n | n | n | n | 46
COc1ccc(NC(=O)Nc2nnc(C(C)(C)C)s2)cc1 | n | n | -4.0 | n | n
SMILES | NRP1-CendR mod | MEKK2mut PB1 HTS | MEKK2 WT-MEK5 | MEKK3 PB1 HTS | SKN-1 block
COc1ccc(/C(N)=N/OC(=O)c2cccc([N+](=O)[O-])c2C)cc1OC | n | n | n | n | n
CCN1CCCC1CNC(=O)c1ccc2c(c1)NC(=O)/C(=C\c1ccc(C)cc1)S2 (stereo not drawn) | n | 43.0 | 194.0 | n | n
COc1ccc(CN2CCN(C(=O)c3ccc(S(=O)(=O)NCc4ccco4)cc3)CC2)cc1F | 29.7 | x | x | x | n
COc1ccc(/C=C2\Sc3ccc(C(=O)NCCN4CCCCCC4)cc3N(C)C2=O)cc1 | n | 54.0 | 203.0 | n | n
CC(C)(C)C(=O)Nc1cc2nn(-c3ccccc3)nc2cc1Cl | n | n | n | n | 42.1
Cc1ccccc1NC(=O)CCC(=O)N/N=C/c1ccncc1 | n | x | x | x | n
CCN(CC)c1cccc(OCC(=O)N(C)CCC#N)c1 | n | 73 | x | n | n
Cc1[nH]c2ccccc2c1C(=O)/C=C/c1ccccc1 | n | n | n | n | 53.0
CNC(=S)Nc1ccc(N2CCCC2)c(S(=O)(=O)Nc2ccc(OC)cc2)c1 | 42 | x | x | x | n
CC(C)C(=O)N1CCCC1(C)C(=O)Nc1cccc(Oc2ccccc2)c1 (stereo not drawn) | n | x | x | x | n
COc1ccccc1C(=O)Nc1ccc2c(c1)nc1n2CCN(C2CCCCC2)C1 | n | n | -12 | n | n
Nc1cc(S(=O)(=O)N2CCOCC2)ccc1Oc1ccc(F)cc1 | 28 | n | n | n | n
O=C(CN1CCCCCC1)Nc1ccccc1F | n | n | n | n | n
CC(Oc1ccc(Cl)cc1Cl)C(=O)Nc1cccnc1 (stereo not drawn) | 26 | n | n | n | n
COc1ccc(N2CCN(C(=O)CSc3nnc(C4CC4)n3C3CC3)CC2)cc1 | n | x | x | x | n
COC(=O)c1cccc(C(=O)Nc2ccc(C)cc2)n1 | n | n | n | n | n
O=C(NNCc1ccc(O)cc1)c1ccccc1Cl | n | n | n | n | n
O=C(OC1CCOC1=O)C1CCN(S(=O)(=O)c2c(Cl)cccc2Cl)CC1 (stereo not drawn) | 20.2 | x | x | x | n
FC(F)Oc1ccc(C2N=C(c3ccccc3)NO2)cc1 (stereo not drawn) | n | n | n | n | 34
COc1ccc(-c2ccc(C(=O)NCc3ccc(N(C)C)cc3)c3occc23)c(C)c1 | n | x | x | x | n
O=C(NCCc1ccccc1)[C@@H]1CC=C[C@@H]2CCN(C3CCCCC3)C(=O)[C@@H]21 | n | n | n | n | n
COc1ccc(F)c(CN2CCC(CO)(Cc3cccc(C(F)(F)F)c3)CC2)c1 | n | n | n | n | n
CCOc1ccccc1NC(=O)CSc1ncnc2c1oc1ccccc12 | n | n | n | n | 34.5
CCOc1ccccc1OCC(=O)NN1Cc2ccccc2C1=N | 19 | n | n | n | n
O=C(NCc1ccccc1)C1c2ccccc2OCC(=O)N1Cc1cccnc1 (stereo not drawn) | n | x | x | x | n
SMILES | NRP1-CendR mod | MEKK2mut PB1 HTS | MEKK2 WT-MEK5 | MEKK3 PB1 HTS | SKN-1 block
O=C(OCc1c(F)cccc1Cl)c1cnc(Cl)c(Cl)c1 | n | n | n | n | n
O=C(NCC(c1ccc(F)cc1)N1CCOCC1)c1ccc([N+](=O)[O-])o1 (stereo not drawn) | n | x | x | x | n
CC(C)n1cnc2c(NCc3ccc(S(N)(=O)=O)cc3)nc(NCc3ccc(S(N)(=O)=O)cc3)nc21 | 32 | n | n | n | n
CC(C)Cc1nnc(NC(=O)CCC(=O)N2CCCCC2)s1 | 18.2 | n | n | n | n
Cc1ccc(-c2cc(C(F)F)n3ncc(C(=O)N4CCc5ccccc5C4)c3n2)cc1 | n | n | n | n | n
CN1CCN(C(=O)/C=C/c2cccc(Cl)c2)CC1 | 25.4 | n | n | n | n
CC1(C(=O)NCc2ccccc2Br)CCN1Cc1ccc(-c2ccccn2)cc1 (stereo not drawn) | n | x | x | x | n
O=C(O)c1ccc(S(=O)(=O)c2ccccc2)cc1 | n | n | n | n | 40.4

Assay outcomes: PubChem BioAssay, several laboratories
